In PubChem BioAssay:
Activity calls are given as the source filed them.

Columns and labels:
[1] = tested on: Human papillomavirus type 1a protein E7 (residues 44-93); assay: HPV1a E7 fragment binders on microarrays, primary screen, biochemical, small-molecule microarray, residues 44-93, 635 nm fluorescence (AID 1108); settings: small-molecule microarray binding, fluorescence 635 nm; higher = more signal;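 note: E7 fragment applied at 1 µg/mL in TBST for 1 h at 4 C; score combines spot fluorescence with its signal to noise ratio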
[2] = modulators of HCV replicon luciferase signal, primary screen, HCV replication inhibitor project, Huh7 cells, luciferase reporter (AID 1109); settings: 48 h, higher = more signal;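 note: huh7 hepatoma cells harbouring a luciferase neomycin HCV replicon reporter; luciferase luminescence as measure of HCV replicon replication; test concentration not given here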
[3] = target: Left-right determination factor 2 (Homo sapiens) (UniProt O00292); assay: LEFTY2 binders on small-molecule microarrays, primary screen, biochemical, small-molecule microarray, 635 nm fluorescence scan (AID 1110); settings: LEFTY2 binding, higher = more signal
[4] = target: Calmodulin-1 (Homo sapiens) (UniProt P0DP23); assay: CALM1 binders on microarrays, EGTA buffer, profiling panel, biochemical, small-molecule microarray, Cy5-labelled CALM1 (AID 1111); settings: Cy5-CALM1 binding fluorescence, higher = more signal;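 note: labelled calmodulin applied in Tris saline Tween buffer holding calcium plus EGTA and DTT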
[5] = target: Calmodulin-1 (Homo sapiens) (UniProt P0DP23); assay: calcium-bound CALM1 binders on microarrays, profiling panel, artefact control for SMM control-protein annotation, biochemical, small-molecule microarray, Cy5-labelled CALM1, plus calcium (AID 1112); settings: Cy5-CALM1 binding fluorescence, higher = more signal;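 note: score merges spot fluorescence with signal to noise from triplicate slides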
[6] = small-molecule microarray binders of probe aWnt5a, primary screen, biochemical, biotinylated probe, 635/667 nm fluorescence (AID 1113); settings: higher = more signal;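 note: score merges 667 nm fluorescence intensity with signal-to-noise per printed feature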
[7] = small-molecule microarray binders of probe aShh, primary screen, biochemical, biotinylated probe, 635/667 nm fluorescence (AID 1114); settings: higher = more signal;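 note: probe is biotin-labelled aShh protein from a stem cell growth factor screen; measures binding of labelled protein to compounds printed on the slide; score merges feature fluorescence at 667 nm with signal-to-noise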
[8] = small-molecule microarray binders of probe aNog, primary screen, biochemical, biotinylated probe, 635/667 nm fluorescence (AID 1115); settings: higher = more signal;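 note: probe is biotinylated aNog protein used at 0.15 µg/mL for 1 h at 4 C; z-score combines 667 nm fluorescence of each spot with its signal to noise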
[9] = target: Torsin-1A-interacting protein 1 (Homo sapiens) (UniProt Q5JTV8); assay: LAP1 binders from COS7 cell lysate, primary screen, small-molecule microarray, 635/667 nm fluorescence (AID 1116); settings: COS7-hLAP1 lysate binding, 635 nm fluorescence, higher = more signal
[10] = target: Alpha-bungarotoxin (Bungarus multicinctus) (UniProt P60615); assay: alpha-bungarotoxin binders on microarray, profiling panel, artefact control for SMM control protein annotation, biochemical, small-molecule microarray, Alexa647 label, 635/667 nm fluorescence (AID 1117); settings: alpha-BTX-A647 binding fluorescence, higher = more signal
Albumin (Bos taurus) = Albumin (Bos taurus) (UniProt P02769); assay: bovine serum albumin binders on microarray, profiling panel, artefact control for SMM control protein annotation, biochemical, small-molecule microarray, Alexa647 label, 635/667 nm fluorescence (AID 1118); settings: BSA-A647 binding, fluorescence 635 nm, higher = more signal;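 note: score merges 667 nm emission intensity and signal-to-noise per printed compound spot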
[11] = small-molecule microarray binders of probe aXIP, primary screen, biochemical, NeuroSMM set, 635/667 nm fluorescence (AID 1119); settings: higher = more signal, called active from +8 up or from −8 down;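 note: probe is the protein aXip251-270 applied at 1 µg/mL to compound-printed slides; binding of probe to printed compounds measured as 667 nm fluorescence plus signal to noise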
[12] = small-molecule binders of probe aNOTCH3, primary screen, biochemical, small-molecule microarray, 635/667 nm fluorescence (AID 1120); settings: higher = more signal;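 note: probe is a biotin-tagged antibody raised against NOTCH3 rather than NOTCH3 protein; score merges spot fluorescence near 667 nm with spot signal to noise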
[13] = small-molecule binders of probe aNOTCH2, primary screen, biochemical, small-molecule microarray, 635/667 nm fluorescence (AID 1121); settings: higher = more signal;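 note: score merges feature fluorescence read at 667 nm with its signal to noise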
[14] = target: Carbonic anhydrase 2 (Homo sapiens) (UniProt P00918); assay: CAII small-molecule binders, profiling panel, biochemical, small-molecule microarray, Alexa647-labelled CAII (AID 1122); settings: CAII-A647 binding fluorescence, higher = more signal
[15] = COS7 lysate on small-molecule microarray, probe aHis, 635 nm (AID 1123); settings: COS7 cell lysate, fluorescence, higher = more signal;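 note: z-score combines 667nm fluorescence intensity with signal-to-noise per printed compound spot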
[16] = compound binding in COS7 lysate, probe aLAP1, primary screen, cell lysate, small-molecule microarray (AID 1124); settings: probe aLAP1, fluorescence, higher = more signal;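 note: lysate comes from COS7 cells expressing LAP1 and is applied at 0.3 µg/mL; score merges spot fluorescence near 667 nm with signal-to-noise over triplicate slides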
Sam68 (KHDRBS1) = assay: Sam68 small-molecule binders, primary screen, biochemical, small-molecule microarray, 635 nm fluorescence (AID 1125); settings: small-molecule microarray binding, higher = more signal;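 note: score merges 667 nm channel intensity with signal to noise over triplicate slides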
[17] = tested on: Chordin-like protein 2 (CHRDL2); assay: CHRDL2 small-molecule binders, primary screen, biochemical, small-molecule microarray, 635 nm fluorescence (AID 1126); settings: small-molecule microarray binding, fluorescence 635 nm; higher = more signal;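 note: printed compound slides probed with Chrdl2 protein at 4 µg/mL for 1 h at 4 C; score merges 667 nm emission intensity with signal to noise over three replicate slides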
[18] = target: Concanavalin-A (Canavalia ensiformis) (UniProt P02866); assay: ConA small-molecule binders, primary screen, artefact control for SMM control protein annotation, biochemical, small-molecule microarray, Alexa647 label, 635 nm (AID 1127); settings: ConA-A647 binding fluorescence, higher = more signal;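 note: z combines 667 nm emission intensity with signal-to-noise across three replicate slides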
Chain of Concanavalin-A (Canavalia ensiformis) (P02866 whole entry, looked up): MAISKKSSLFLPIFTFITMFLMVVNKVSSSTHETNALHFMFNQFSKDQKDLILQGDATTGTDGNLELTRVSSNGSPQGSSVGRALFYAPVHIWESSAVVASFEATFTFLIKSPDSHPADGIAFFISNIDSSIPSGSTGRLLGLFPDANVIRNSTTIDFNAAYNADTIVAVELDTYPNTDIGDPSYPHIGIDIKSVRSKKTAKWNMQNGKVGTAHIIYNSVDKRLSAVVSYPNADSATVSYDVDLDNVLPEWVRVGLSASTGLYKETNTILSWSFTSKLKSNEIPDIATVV

Chain of Alpha-bungarotoxin (Bungarus multicinctus) (P60615 whole entry, looked up): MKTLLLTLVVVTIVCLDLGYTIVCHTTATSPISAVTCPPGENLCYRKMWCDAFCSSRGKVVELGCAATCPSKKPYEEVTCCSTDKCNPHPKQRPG
Chain of Left-right determination factor 2 (Homo sapiens) (O00292 whole entry, looked up): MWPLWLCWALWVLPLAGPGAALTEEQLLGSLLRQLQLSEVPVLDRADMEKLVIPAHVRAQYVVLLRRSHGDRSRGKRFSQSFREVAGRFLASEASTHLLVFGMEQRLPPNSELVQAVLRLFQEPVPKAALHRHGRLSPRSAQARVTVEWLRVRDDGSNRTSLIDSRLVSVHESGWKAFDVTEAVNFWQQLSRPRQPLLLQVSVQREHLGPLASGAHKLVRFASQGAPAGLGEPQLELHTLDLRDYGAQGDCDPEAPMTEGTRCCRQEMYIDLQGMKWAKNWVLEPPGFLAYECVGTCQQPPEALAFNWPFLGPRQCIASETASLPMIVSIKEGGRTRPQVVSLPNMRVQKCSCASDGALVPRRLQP
Chain of Torsin-1A-interacting protein 1 (Homo sapiens) (Q5JTV8 whole entry, looked up): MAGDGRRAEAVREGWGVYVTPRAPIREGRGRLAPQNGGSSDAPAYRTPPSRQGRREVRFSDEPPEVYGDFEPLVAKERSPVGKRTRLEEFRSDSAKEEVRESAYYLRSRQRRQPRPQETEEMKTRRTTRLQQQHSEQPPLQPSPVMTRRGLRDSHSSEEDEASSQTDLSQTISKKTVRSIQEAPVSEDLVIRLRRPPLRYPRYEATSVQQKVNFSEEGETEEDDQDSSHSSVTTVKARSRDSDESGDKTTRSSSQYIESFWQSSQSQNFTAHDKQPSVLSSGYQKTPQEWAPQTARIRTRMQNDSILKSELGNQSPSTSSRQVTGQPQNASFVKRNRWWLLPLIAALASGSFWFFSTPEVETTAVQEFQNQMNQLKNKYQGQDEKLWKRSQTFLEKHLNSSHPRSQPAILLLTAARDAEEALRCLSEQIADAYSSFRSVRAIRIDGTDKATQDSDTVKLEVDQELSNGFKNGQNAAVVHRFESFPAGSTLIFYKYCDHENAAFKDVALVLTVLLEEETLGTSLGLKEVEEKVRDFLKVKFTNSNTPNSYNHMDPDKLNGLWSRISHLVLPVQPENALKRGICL
Chain of Albumin (Bos taurus) (P02769 whole entry, looked up): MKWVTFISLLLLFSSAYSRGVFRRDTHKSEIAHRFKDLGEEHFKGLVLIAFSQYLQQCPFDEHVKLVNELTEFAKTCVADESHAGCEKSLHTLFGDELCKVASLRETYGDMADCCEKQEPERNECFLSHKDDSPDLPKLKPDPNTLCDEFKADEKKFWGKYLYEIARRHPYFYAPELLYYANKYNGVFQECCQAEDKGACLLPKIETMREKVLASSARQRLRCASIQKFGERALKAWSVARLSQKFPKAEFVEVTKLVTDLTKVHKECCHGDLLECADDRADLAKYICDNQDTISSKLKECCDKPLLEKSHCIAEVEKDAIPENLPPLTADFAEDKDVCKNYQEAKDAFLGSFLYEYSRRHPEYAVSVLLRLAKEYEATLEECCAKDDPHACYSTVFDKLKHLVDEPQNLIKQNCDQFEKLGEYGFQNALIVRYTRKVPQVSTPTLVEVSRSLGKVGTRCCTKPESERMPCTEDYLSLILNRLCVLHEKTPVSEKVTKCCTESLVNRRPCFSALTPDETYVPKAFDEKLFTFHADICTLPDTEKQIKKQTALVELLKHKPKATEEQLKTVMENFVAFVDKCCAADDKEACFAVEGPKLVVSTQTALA

| SMILES | composite z-score [1] | z-score [2] | composite z-score [3] | composite z-score [4] | composite z-score [5] | composite z-score [6] | composite z-score [7] | composite z-score [8] | composite z-score [9] | composite z-score [10] | composite z-score (Albumin (Bos taurus)) | composite Z-score [11] | composite z-score [12] | composite z-score [13] | composite z-score [14] | composite z-score [15] | composite z-score [16] | composite z-score (Sam68 (KHDRBS1)) | composite z-score [17] | composite z-score [18] |
| --- | --- | --- | --- | --- | --- | --- | --- | --- | --- | --- | --- | --- | --- | --- | --- | --- | --- | --- | --- | --- |
| C=C(C(=O)CC[C@H](OC(=O)c1cccnc1)c1ccc(CO)o1)C(C)C | 0.362 | -1.43 | 0.584 | 0.627 | -0.316 | 0.0973 | 0.39 | 0.013 | 1.18 | 1.19 | 0.0812 | 0.674 (inactive) | 0.0596 | -0.0633 | 0.655 | 0.403 | 0.309 | 0.839 | 0.302 | 0.645 |
| CN(C)C(=O)[C@]1(CCC(=O)OC(C)(C)C)N=C(c2ccc(OCCCO)cc2)O[C@@H]1c1ccccc1 | 1.17 | 0.381 | 0.119 | 0.989 | 0.744 | 0.14 | 0.0793 | 0.289 | 2.76 | 0.654 | 0.383 | 0.666 (inactive) | 0.116 | -0.0308 | 0.469 | 3.06 | 0.264 | 0.374 | -0.792 | 0.34 |
| COC(=O)Cn1c(C(=O)N2CCCC2)cc2c1C[C@H]1CN(C(=O)c3ccccc3)[C@@](Cc3ccc(F)cc3)(C(=O)OC)[C@@H]21 | -0.137 | -1.32 | -0.0715 | 1.15 | 0.153 | -0.0405 | -0.0738 | -0.298 | 0.943 | -0.155 | 0.827 | -0.14 (inactive) | -0.0888 | -0.036 | 0.885 | 0.965 | 0.0395 | -1.17 | -0.451 | -0.432 |
| CN1C2C=C(CCCO)C(C3C(=O)N(C(N)=O)C(=O)C32)C1c1cccs1 (stereo not given) | 0.261 | -0.364 | 0.362 | -0.555 | -0.328 | 0.535 | -0.138 | -0.0987 | 0.377 | 0.378 | -0.435 | -0.394 (inactive) | -0.179 | 0.61 | 0.409 | 0.924 | -0.212 | 0.226 | 1.51 | -0.0398 |
| CCC[C@@H]1C[C@@]1(CCC)[C@@H](NP(=O)(c1ccccc1)c1ccccc1)c1ccc(Cl)cc1 | -0.213 | -1.62 | -0.427 | -0.915 | -1.31 | -0.127 | 1.44 | -0.532 | -0.357 | -0.846 | -0.811 | -1.49 (inactive) | 0.0306 | -0.0166 | -0.0589 | 0.772 | 0.38 | 0.179 | 0.603 | -0.765 |
| O=C1NC(=O)C2C1C=CC(C(O)c1ccc3c(c1)OCO3)N2Nc1ccccn1 (stereo not given) | -0.945 | 0.0264 | 0.324 | 0.151 | -0.197 | -0.0524 | -0.0769 | 0.677 | 0.493 | 0.498 | 0.939 | 0.246 (inactive) | -0.0324 | -0.12 | 0.555 | 2.99 | 0.183 | 0.153 | 0.704 | 0.667 |
| CCCCC(CC)C(O)C1C=CC2C(=O)N(c3ccccc3)C(=O)C2N1Nc1ccc([N+](=O)[O-])cc1 (stereo not given) | 1.37 | -0.127 | 0.362 | 1.68 | -0.371 | -0.0519 | -0.258 | -0.623 | 0.513 | 1.27 | 0.985 | -0.189 (inactive) | 0.44 | -0.161 | 0.652 | 1.86 | 0.914 | 1.31 | 0.0772 | 1.18 |
| COCCOC(=O)N1C(=O)[C@@]2(c3cc(C#CC4=CCCCC4)ccc31)[C@H](c1ccc(O)cc1)N1[C@H](c3ccccc3)[C@H](c3ccccc3)OC(=O)[C@H]1[C@@H]2C(=O)Nc1nc2ccccc2s1 | 0.909 | -0.598 | 0.494 | 1.81 | 0.0702 | -0.0654 | -0.066 | -0.482 | 1.12 | 1.21 | 0.802 | -0.202 (inactive) | 0.302 | -0.121 | 0.556 | 2.78 | 0.657 | 1.32 | 0.206 | 1.12 |
| C=C(COC)/C(=C/C[C@@H](OC(=O)c1ccncc1)c1ccc(CO)o1)c1cnc2ccccc2c1 | 1.42 | -0.632 | 1.03 | 0.274 | -0.851 | 0.0037 | 0.365 | 0.557 | 1.83 | 2.65 | 0.516 | 1.35 (inactive) | 0.412 | -0.14 | 0.951 | 0.831 | 0.589 | 1.3 | 1.47 | 1.23 |
| CC(=O)n1cc(C(O)C2C=CC3C(=O)N(Cc4ccccc4)C(=O)C3N2n2cnnc2)c2ccccc21 (stereo not given) | -0.179 | -1.49 | 0.0796 | 0.416 | -0.568 | -0.0721 | -0.0626 | -0.305 | 0.463 | 1.09 | 0.136 | -0.213 (inactive) | 0.0576 | -0.0304 | 0.444 | 0.983 | 0.281 | -0.0572 | -0.243 | 0.458 |
| CCOC(=O)C1=CC[C@@H](c2cc(Cl)ccc2Cl)N(S(=O)(=O)c2ccc(C)cc2)[C@H]1c1ccc(OC)cc1 | -0.157 | -2.23 | -0.658 | 0.379 | 0.379 | 0.374 | 0.898 | -0.412 | 0.417 | -0.369 | 0.596 | 0.552 (inactive) | 0.258 | 0.586 | 0.25 | 0.515 | 0.325 | -0.0808 | -0.362 | -1.21 |
